Results reported in PubChem BioAssay (NCATS).
Several values for one entry are separate records, joined by “and”; a condition that tells them apart may be missing. Equal entries are not always repeated. Records with an inconclusive call do not appear. Where a structure was tested more than once in an assay, its records may differ in their call. Activity calls are given as the source filed them. Calls come from the whole dose curve; as a rule, active = well fitted inhibition curve with a large enough effect; inconclusive = small, poorly fitted or top-dose-only effect; inactive = no such curve, though single readings can be large or run the other way.
% is set by controls: 0 for no effect and ±100 for the full control effect; potency is the fitted concentration of half-maximal effect.

Assay: Primary qHTS for inhibitors of nuclear receptor binding SET domain protein 2 (NSD2) in an RCH-ACV wild type WT cells (2C) (AID 1645877); note: nearly all actives have a fitted effect of over 70% in size
Settings: RCH-ACV (leukaemia line) NSD2 WT (2C) viability, CellTiter-Glo, 72 h; series mostly up to 44.9 µM; activity change, negative = cell killing: at the top concentration
In the case of `CC(=O)Oc1ccc(C)cc1`, the “outcome” value is reported as “inactive”. With `CN(C)CCOC(=O)C(c1ccccc1)C1(O)CCCC1` (stereo not drawn) the “activity change, negative = cell killing” value was -12.2% (inactive). With `CCOc1cc(OCC)c(C(=O)CCC(=O)O)cc1OCC` the “activity change, negative = cell killing” value was -9.81% (inactive). In the case of `CC(=O)Nc1ccc(S(=O)(=O)Nc2ccc([N+](=O)[O-])cc2)cc1`, the “activity change, negative = cell killing” value is reported as -22.6% (inactive). For `CCC(Cc1c(I)cc(I)c(N)c1I)C(=O)O` (stereo not drawn), the “activity change, negative = cell killing” value was -5.9% (inactive). With `CN1CCc2cccc3c2[C@H]1Cc1ccc(O)c(O)c1-3` the Potency was 7.5 µM (active). For `O=c1[nH]c(=O)n([C@H]2C[C@H](O)[C@@H](CO)O2)cc1F`, the Potency was 8.4 nM (active) and 46.8 nM (active). For `N=C(N)N1CCc2ccccc2C1`, the activity change, negative = cell killing was -10.2% [at 4.96 µM] (inactive). For `Cn1c(=O)c2[nH]c(Br)nc2n(C)c1=O`, the “outcome” value was “inactive”. With `O[C@@H](c1cc(C(F)(F)F)nc2c(C(F)(F)F)cccc12)[C@H]1CCCCN1` the Potency was 7.5 µM (active). In the case of `CC(=O)O[C@H]1C[C@@H]2CC[C@@H]3[C@H](CC[C@@]4(C)[C@H]3C[C@H]([N+]3(C)CCCCC3)[C@@H]4OC(C)=O)[C@@]2(C)C[C@@H]1N1CCCCC1`, the “activity change, negative = cell killing” value is reported as -8.84% (inactive). For `CC(C)(C)NC[C@H](O)COc1cccc2c1CCCC2=O`, the “activity change, negative = cell killing” value was -2.92% (inactive). With `CC(C)CCCC(C)N` (stereo not drawn) the “activity change, negative = cell killing” value was -5.23% (inactive). For `C[C@@H](O)[C@H]1C(=O)N2C(C(=O)O)=C(S[C@@H]3CN[C@H](CNS(N)(=O)=O)C3)[C@H](C)[C@H]12`, the “activity change, negative = cell killing” value was 5.82% (inactive). In the case of `CCNC(=O)/C=C/c1cccc(Br)c1`, the “activity change, negative = cell killing” value is reported as -23.1% (inactive). For `Cc1c(-c2ccccc2)oc2c(C(=O)OCCN3CCCCC3)cccc2c1=O`, the “activity change, negative = cell killing” value was -15.3% (inactive). For `CNCCc1ccccn1`, the “activity change, negative = cell killing” value was 8.27% (inactive). For `CC(C)(C)NC[C@H](O)COc1nsnc1N1CCOCC1`, the “activity change, negative = cell killing” value was 1.39% (inactive). In the case of `CC(C)(C)NCC(O)COc1cccc2c1C[C@H](O)[C@H](O)C2` (stereo partly drawn), the “activity change, negative = cell killing” value is reported as 0.298% (inactive). With `CC(C)NCC(O)c1ccc2ccccc2c1` (stereo not drawn) the “activity change, negative = cell killing” value was -7.15% (inactive). In the case of `CC1=C(C(=O)O)N2C(=O)[C@@H](NC(=O)[C@H](N)c3ccccc3)[C@H]2SC1`, the “activity change, negative = cell killing” value is reported as 4.43% (inactive). In the case of `O=C(Oc1cccc2cccnc12)c1ccccc1`, the “activity change, negative = cell killing” value is reported as -97.9% (inactive). In the case of `CC(=O)N[C@@H](CCC(=O)O)C(=O)O`, the “activity change, negative = cell killing” value is reported as 7.95% (inactive). With `NS(=O)(=O)c1cc2c(cc1Cl)NC(CC1CCCC1)NS2(=O)=O` (stereo not drawn) the “activity change, negative = cell killing” value was -13.4% (inactive). In the case of `C[C@@]12C(=O)OC(=O)[C@]1(C)C1CCC2O1`, the Potency is reported as 2.66 µM (active). In the case of `CCCCCCCCCCCCCCCCO`, the “activity change, negative = cell killing” value is reported as 7.84% (inactive). In the case of `NCCNC(=O)c1ccc(Cl)cn1`, the “activity change, negative = cell killing” value is reported as 5.89% (inactive). In the case of `NS(=O)(=O)c1ccc(Cl)c(S(N)(=O)=O)c1`, the “activity change, negative = cell killing” value is reported as -6.89% (inactive). In the case of `N/C(=N\N=C\c1ccc(Cl)cc1)N/N=C/c1ccc(Cl)cc1`, the “activity change, negative = cell killing” value is reported as -5.92% (inactive). With `C#C[C@]1(O)CC[C@H]2[C@@H]3CCC4=CC(=O)CC[C@@H]4[C@H]3CC[C@@]21CC` the Potency was “inactive”. In the case of `Cc1ccc(S(=O)(=O)NC(=O)NC2CCCC2)cc1`, the “activity change, negative = cell killing” value is reported as 2.91% (inactive). With `COc1cc([C@H]2Oc3cc([C@H]4Oc5cc(O)cc(O)c5C(=O)[C@@H]4O)ccc3O[C@@H]2CO)ccc1O` the Potency was “inactive and 23.5 µM (active)”. With `COc1cc(C(=O)N2CCCCCCC2)cc(OC)c1OC` the “activity change, negative = cell killing” value was 8.01% (inactive).
